Measurements taken from PubChem BioAssay AID1434 (Sanford-Burnham Center for Chemical Genomics, 2008).
The campaign covered roughly 220,000 compounds. About 1,600 (0.73%) were called active. The sample holds actives, similar compounds and a random draw of the others, so the mix is not that of the screen.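 How the source made its calls: active means mean inhibition across duplicate retests at 20 µM reaching about 50% (limit read from the data); inactive means the rest, inconclusive results apart.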

Molecular target: Runt-related transcription factor 1 (Homo sapiens) + Core-binding factor subunit beta (Homo sapiens) (UniProt Q01196+Q13951)
Sequence (Q01196 whole entry, looked up): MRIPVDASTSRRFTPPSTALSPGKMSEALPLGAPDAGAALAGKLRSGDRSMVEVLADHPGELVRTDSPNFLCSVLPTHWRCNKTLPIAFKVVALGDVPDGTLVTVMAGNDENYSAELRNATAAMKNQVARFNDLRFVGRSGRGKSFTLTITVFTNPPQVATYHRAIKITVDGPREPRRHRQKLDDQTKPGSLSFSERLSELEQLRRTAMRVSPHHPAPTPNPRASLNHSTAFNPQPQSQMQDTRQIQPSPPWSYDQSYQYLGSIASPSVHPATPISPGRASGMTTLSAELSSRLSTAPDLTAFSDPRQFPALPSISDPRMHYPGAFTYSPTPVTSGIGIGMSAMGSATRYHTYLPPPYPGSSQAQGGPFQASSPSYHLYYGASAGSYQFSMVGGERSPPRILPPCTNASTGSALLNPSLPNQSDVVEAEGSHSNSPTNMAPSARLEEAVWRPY
Sequence (Q13951 whole entry, looked up): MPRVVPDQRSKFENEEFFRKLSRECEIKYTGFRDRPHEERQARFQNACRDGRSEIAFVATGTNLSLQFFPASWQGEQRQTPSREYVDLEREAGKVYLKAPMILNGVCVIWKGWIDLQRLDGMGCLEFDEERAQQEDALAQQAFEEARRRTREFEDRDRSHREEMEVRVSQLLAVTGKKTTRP
Test: inhibitors of RUNX1 Runt–CBFb-SMMHC binding, primary screen, biochemical, FRET, Cerulean-Runt, Venus-CBFb-SMMHC, uHTS (AID 1434);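 further: 0% = DMSO wells and 100% = wells with excess untagged CBFb-SMMHC; inhibitors lower the FRET ratio by blocking Runt binding to CBFb-SMMHC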
Settings: Cerulean-Runt/Venus-CBFb-SMMHC FRET ratio 530/480, 1 h, at 20 µM, stronger effect = higher value

Row | SMILES | inhibition | inhibition (retest duplicate average) [%]
1 | C=CCSc1nc(N)cc(=O)[nH]1 | 0.7% (inactive) | 
2 | COc1cccc(OCCCN2CCCCCC2)c1 | -44.8% (inactive) | 
3 | CN1CCN(Cc2c(O)ccc3c2oc(=O)c2ccccc23)CC1 | -13.8% (inactive) | 
4 | N#Cc1c(C(F)(F)F)cc(-c2ccccc2)nc1SCC(=O)N1CCOCC1 | -9.3% (inactive) | 
5 | CCS(=O)(=O)c1ccc(O)c(NC(=O)COc2ccc(Cl)cc2)c1 | 0.3% (inactive) | 
6 | CCOc1ccc2nc(N3CCCN(C(=O)Nc4ccccc4C)CC3)c(C#N)cc2c1 | 61.6% (active) | 71.5
7 | CCCn1c(=O)c2c(C(F)(F)F)cc(-c3cccs3)nc2n(CCC)c1=O | 1.9% (inactive) | 
8 | Cc1ccnc(-n2sc3ccccc3c2=O)n1 | 54.6% (active) | 58.2
9 | O=C(Nc1ccc2ccccc2c1)/C(=C\c1ccc2c(c1)OCO2)NC(=O)c1ccco1 | -21.7% (inactive) | 
10 | CCOC(=O)N1CC=C2C(C#N)=C(N)C(C#N)(C#N)[C@H](c3cccs3)[C@H]2C1 | -18.3% (inactive) | 
11 | Cc1cc2nc(C(F)(F)F)cc(-c3cccs3)n2n1 | -2.5% (inactive) | 
12 | COc1cccc(NC(=O)CN(C)C(=O)/C=C/c2cc(OC)ccc2OC)c1 | -3.2% (inactive) | 
13 | Cc1nc(C(=O)NCc2ccccc2)sc1C1(C)CC(c2cccnc2)=NO1 (stereo not given) | 0.2% (inactive) | 
14 | C=CCCN(Cc1ccccc1)S(=O)(=O)c1ccccc1Br | -2.3% (inactive) | 
15 | Nc1c(C(=O)c2cccs2)sc2nsc(SCCN3CCCCC3)c12 | -179% (inactive) | 
16 | CCN(CC)c1nc(-c2ccccc2)cc(C(F)(F)F)c1C#N | 130% (active) | 57.3
17 | CCN1CC=C2C(C#N)=C(N)C(C#N)(C#N)[C@H](c3ccoc3)[C@H]2C1 | -20.7% (inactive) | 
18 | COc1cc(COCC(O)CN2CCN(Cc3ccc4c(c3)OCO4)CC2)cc(OC)c1OC (stereo not given) | 1.8% (inactive) | 
19 | Oc1ccc(Br)cc1C=Nc1ccc2[nH]ncc2c1 | 75.6% (active) | 86.7
20 | CC(C)n1c(-c2cccs2)nc2ccccc21 | 1.6% (inactive) | 
21 | Cc1nn(C)c(C)c1S(=O)(=O)N1CCC(CO)(Cc2ccc(Cl)cc2)CC1 | 2.4% (inactive) | 
22 | COc1ccc(-n2c(C)nn(CC3CC3)c2=O)cc1 | -6% (inactive) | 
23 | CCCCCCCC[n+]1cccc(C(=O)N2c3c(nc(N)[nH]c3=O)NC(C)C2C)c1 (stereo not given) | 3.4% (inactive) | 
24 | COc1c(O)ccc2c1CN1CCc3cc4c(cc3C1C2)OCO4 (stereo not given) | 78% (active) | 110
25 | Cc1ccc(NC(=O)C2(N3CCC3=O)CCCCC2)cc1 | 3.4% (inactive) | 
